In all, about 2,100 compounds went through this assay and about 770 (37%) were called active.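 The calls were made as follows: active = by-eye trace score of 1 for enhancers or -1 for inhibitors, so actives lie on both sides (some results past the limit were not filed as active); inactive = score 0, or 3 fluorescent, or 4 baseline rise.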 Some of the results follow.
molecular target: G protein-activated inward rectifier potassium channel 2 (Homo sapiens) + G protein-activated inward rectifier potassium channel 1 (Homo sapiens) (UniProt P48051+P48549); assay: GIRK1/2 thallium flux modulators, retest, confirmation, cell-based, HEK293 rmGlu8/hGIRK1/2, FluoZin-2 (AID 623911); details: HEK293 rmGlu8/hGIRK1/2, thallium flux FluoZin-2; actives lie on both sides; glutamate co-added at its EC20 level
Sequence (P48051 whole entry, looked up): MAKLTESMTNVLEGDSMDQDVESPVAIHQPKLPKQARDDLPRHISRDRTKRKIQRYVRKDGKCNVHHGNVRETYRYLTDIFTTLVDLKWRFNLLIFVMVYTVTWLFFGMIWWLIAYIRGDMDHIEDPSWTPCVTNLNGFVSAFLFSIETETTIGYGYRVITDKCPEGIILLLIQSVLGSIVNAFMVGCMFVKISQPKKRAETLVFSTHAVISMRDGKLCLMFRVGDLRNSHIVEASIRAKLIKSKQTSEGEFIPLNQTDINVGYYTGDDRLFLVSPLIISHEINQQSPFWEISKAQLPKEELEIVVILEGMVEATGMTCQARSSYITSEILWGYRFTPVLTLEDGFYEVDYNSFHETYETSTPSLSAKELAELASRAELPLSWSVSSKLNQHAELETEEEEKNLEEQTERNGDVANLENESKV
Sequence (P48549 whole entry, looked up): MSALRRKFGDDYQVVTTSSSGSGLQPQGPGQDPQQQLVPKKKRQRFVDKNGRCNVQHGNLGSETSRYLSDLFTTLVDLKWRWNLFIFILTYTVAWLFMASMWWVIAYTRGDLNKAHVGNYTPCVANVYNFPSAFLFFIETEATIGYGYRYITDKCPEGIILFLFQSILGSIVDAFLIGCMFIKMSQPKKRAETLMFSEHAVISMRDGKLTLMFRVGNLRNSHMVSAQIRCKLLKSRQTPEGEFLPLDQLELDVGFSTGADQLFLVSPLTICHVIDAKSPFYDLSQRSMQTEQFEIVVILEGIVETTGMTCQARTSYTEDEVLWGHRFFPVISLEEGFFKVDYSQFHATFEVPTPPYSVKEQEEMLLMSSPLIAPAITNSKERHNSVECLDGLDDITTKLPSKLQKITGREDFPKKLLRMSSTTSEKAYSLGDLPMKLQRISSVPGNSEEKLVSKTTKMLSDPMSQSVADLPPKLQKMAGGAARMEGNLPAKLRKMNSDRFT

Row | Structure (SMILES) | manual score
1 | Cc1ccc(OCC(=O)NNC(=O)C(C)Sc2ncnc3sc(C)c(C)c23)cc1 (stereo not drawn) | 1 (active)
2 | CCCN(CCC)CCNC(=O)C(NS(=O)(=O)c1ccc2c(c1)CCC(=O)N2)c1ccccc1 (stereo not drawn) | 0 (inactive)
3 | O=C(CSc1nnc(-c2c[nH]c3ccccc23)n1-c1ccc(F)cc1)NCc1ccco1 | -0.5 (inactive)
4 | Cc1ccc(N2CC(C(=O)Oc3cccc(N4C(=O)CCC4=O)c3)CC2=O)cc1 (stereo not drawn) | 0 (inactive)
5 | Fc1ccc(-c2nnc3ccc(N4CCc5ccccc5C4)nn23)cc1 | 0 (inactive)
6 | Cc1cccn2c(=O)c3cc(C#N)c(=NC(=O)c4cccnc4)n(CC4CCCO4)c3nc12 (stereo not drawn) | 3 (inactive)
7 | O=c1c(-c2ccccc2)nc(-c2ccccc2)cn1O | 1 (active)
8 | Cc1ccccc1NC1=NC(=S)N(c2ccccc2)C12CCOC(C)(C)C2 (stereo not drawn) | 1 (active)
9 | CC(C)(C)OC(=O)COc1cc(O)c2c(=O)cc(-c3ccccc3)oc2c1 | 0 (inactive)
10 | O=C1CCC(/C=C/c2ccccc2)=NN1Cc1ccc(Cl)c(Cl)c1 | 0 (inactive)
11 | Cc1ccc(-c2n[nH]c(=S)n2/N=C/c2cccs2)cc1 | 0.5 (inactive)
12 | Cn1c2ccccc2c2cc(C(=O)NNS(=O)(=O)c3ccc(F)cc3)sc21 | 0 (inactive)
13 | CN(C)Cc1c(O)c(Cl)cc2c3c(c(=O)oc12)CCCC3 | 0 (inactive)
14 | O=C(NNC(=S)Nc1cccc(C(F)(F)F)c1)c1cccc(Cl)c1 | 0.5 (inactive)
15 | CCCOc1cccc(OCCSc2nc(C)cc(=O)[nH]2)c1 | 0 (inactive)
16 | CON(c1nc(Cl)nc(N(C)C)n1)S(=O)(=O)c1ccccc1Cl | -1 (active)
17 | COc1cccc(NC(=O)COc2ccc(C)cc2)c1 | 0 (inactive)
18 | CCOC(=O)c1c(NC(=O)C2C3C=CC(C3)C2C(=O)O)sc2c1CCC(CC)C2 (stereo not drawn) | 0 (inactive)
19 | COc1ccc(NC(=O)Nc2cc(C)ccc2OC)cc1 | 1 (active)
20 | CCc1cc(C(=O)NNC(=S)Nc2cccc(C)c2)cs1 | 1 (active)
21 | CCOc1ccc(-c2nc(-c3ccc(OC)c(OC)c3)no2)cc1OCC | 0 (inactive)
22 | O=C(COc1ccccc1)NC(=S)N1CCc2ccccc21 | 1 (active)
23 | Cc1cccn2c(=O)c(/C=N/O)c(N3CCCC3)nc12 | 0 (inactive)

Row | Structure (SMILES) | manual score
24 | COc1ccc(/C=C2\N=C(SC)NC2=O)cc1 | 1 (active)
25 | Cc1ccc(C(C(=O)NC2CCCC2)N2CCCC(C)C2)cc1 (stereo not drawn) | -1 (active)
26 | Cc1cc(NC(=O)c2ccccc2Oc2ccccc2)no1 | 0 (inactive)
27 | CCN(CC)C(=O)CSc1ncnc2sc(-c3ccccc3)cc12 | 0 (inactive)
28 | O=C(NNC(=S)Nc1ccccc1)c1cccc(Br)c1 | 0 (inactive)
29 | Cc1ccccc1Cn1cc(NC(=O)c2nc3ncccn3n2)cn1 | 0 (inactive)
30 | O=C(CSCCO)Nc1ccccc1 | 0 (inactive)
31 | CCCOC(=O)c1ccc(-c2c(C)noc2-c2ccc(OC)cc2O)o1 | 0 (inactive)
32 | FC(F)Oc1ccccc1NC(=S)Nc1cccc(Cl)c1Cl | 1 (active)
33 | CCOC(=O)CSc1nc2c(sc(=S)n2-c2ccccc2OC)c(=O)n1Cc1ccco1 | -1 (active)
34 | CC1CCc2c(sc(NC(=O)C(=O)NCc3ccco3)c2C#N)C1 (stereo not drawn) | 0 (inactive)
35 | CCCCNC(=S)N=Nc1c(O)n(Cc2ccccc2)c2ccccc12 | 0 (inactive)
36 | CCCc1nc2ccccc2c(=O)n1/N=C/c1c(C)[nH]n(-c2ccc(C)cc2)c1=O | 1 (active)
37 | CCC(C)NC(=O)c1ccccc1NC(=O)Nc1ccccc1 (stereo not drawn) | 0 (inactive)
38 | COc1ccc(N(CC(=O)NCCSc2ccccn2)S(C)(=O)=O)cc1Cl | 0 (inactive)
39 | N#CCCN(Cc1ccccc1)C(=S)NC(=O)c1ccccc1 | 1 (active)
40 | COCCNCCOc1ccccc1-c1ccccc1 | -1 (active)
41 | S=C(Nc1ccccc1)Nc1cc(Cl)ccc1Oc1ccccc1 | 0 (inactive)
42 | COc1ccc(-c2nn(-c3ccccc3)cc2/C=N/n2cnnc2)cc1OC | 0 (inactive)
43 | Oc1[nH]c2c(Cl)cc(Cl)cc2c1N=NC(=S)NCC1CCCO1 (stereo not drawn) | 1 (active)
44 | COc1ccc(C(=O)CC(=O)C(=O)NCCc2cccc(C)c2)cc1 | 0.5 (inactive)
45 | O=C(NNC(=O)c1sccc1-n1cccc1)c1cccc(Cl)c1 | 1 (active)
46 | S=c1nc[nH]c2c1sc1nc(-c3ccccc3)c3c(c12)CCCC3 | 1 (active)

Row | Structure (SMILES) | manual score
47 | COc1ccc(Cn2nnnc2C(c2ccccc2Cl)N2CCN(C3CCCC3)CC2)cc1 (stereo not drawn) | -1 (active)
48 | N#Cc1c(-c2ccco2)nc(SCc2ccc(F)cc2)[nH]c1=O | 0 (inactive)
49 | S=C(Nc1ccccc1Oc1ccccc1)Nc1cccc(Cl)c1Cl | 1 (active)
50 | CCCc1ccc(C(=O)N2CCN(c3ccccc3OCC)CC2)cc1 | -1 (active)
51 | Cc1oncc1C(=S)Nc1ccccc1 | 0 (inactive)
52 | Cn1c(=O)c2c(nc(-n3ccnc3)n2Cc2ccccc2)n(C)c1=O | 0 (inactive)
53 | S=c1nc(C2CC2)[nH]c2ccccc12 | 1 (active)
54 | COc1ccc(OC)c(-c2c3cc(O)c(=O)cc-3oc3cc(O)c(O)cc23)c1 | 0 (inactive)
55 | O=S(=O)(Nc1ccc2nc(C(F)(F)F)[nH]c2c1)c1ccccc1 | 1 (active)
56 | COc1ccc(C/C(C)=N/NC(=S)Nc2ccccc2)cc1 | 0 (inactive)
57 | O=C(NCc1ccccc1)C(=O)Nc1nc(C23CC4CC(CC(C4)C2)C3)cs1 | 0 (inactive)
58 | CC(C)OCCCNC(=O)c1cccc(NC(=O)c2ccccc2)c1 | 0 (inactive)
59 | CC(C)c1ccc(-c2noc(C3CCCN(S(C)(=O)=O)C3)n2)cc1 (stereo not drawn) | 0 (inactive)
60 | COc1cc(NC(=O)Cn2nnc(-c3ccccc3N)n2)cc(OC)c1 | 1 (active)
61 | CCNC(=S)Nc1scc(-c2ccccc2)c1C(=O)OCC | 1 (active)
62 | COc1ccc(-n2cc(-c3ccccc3)[nH]c2=S)cc1 | 0 (inactive)
63 | Cc1noc(C)c1CSc1nc2ccccc2c(=O)n1-c1ccc(F)cc1F | 0 (inactive)
64 | CC1CCN(CC(O)COC2CCC(C(C)(C)C)CC2)CC1 (stereo not drawn) | -1 (active)
65 | CCc1ccc2c(c1)c(N=NC1=NC(=O)CS1)c(O)n2CC | 1 (active)
66 | O=C(OCCN1C(=O)c2cccc3c(N4CCOCC4)ccc(c23)C1=O)c1cccc(Cl)c1 | 3 (inactive)
67 | Cc1sc2ncnc(SCc3ccco3)c2c1C | 0 (inactive)
68 | N#CCN1C(=S)N=C(Nc2cccc(Cl)c2)C12CCCCC2 | 0.5 (inactive)
